Assay results from the supplement of paper PMC11417369.
The full ranking holds about 25,000 sequences; the median of “ln(normalized median fluorescence intensity)” is about 6.7, and the highest 2% start at about 10. The sample holds the highest values, similar sequences and a random draw of the others, so the mix is not that of the screen.

tested on: PfHDP1 homeodomain (GST-tagged); assay: gcPBM binding intensity (ln(normalized median fluorescence intensity)); higher = stronger DNA binding
Method in brief: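 For binding intensity, the highest Masliner-normalised natural-log median intensity across replicate spots of either probe orientation was taken. Protein bound to the array was stained with Alexa488 anti-GST antibody and scanned at 488 nm. The protein, GST-tagged P. falciparum DNA-binding domains from E. coli at about 25 μg on average, had been applied for 1 h to an Agilent 4 × 180k array of primer-extended double-stranded 36-bp intergenic genomic probes and negative controls.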

Row | Sequence | gcPBM binding intensity (ln)
1 | GTGCTAAAAGTATATGCACACACATATATATGCACA [CACACA_site8472] | 10.6
2 | ATATATCTATAAAAGGCTTCCCACTTTTTTTGTCAA [TGCATGCA_negctrl_site332] | 6.39
3 | TTTTTTTTGGTATAATGTACATTTTCACTTATGTAT [XGTACX_site3259] | 6.97
4 | TTTCTAATTCTTAGTGGTACACAGTTCTGCTGATAT [XGTACX_site2391] | 6.09
5 | ATAATAATATATATTACACACGCATCGTTCATTTAT [CACACA_site8752] | 7.06
6 | AATGTGTTCATATATGCACACGCATATATATTATTG [CACACA_site9274] | 9.95
7 | AATGTGCACACGCGTACACACAAAAAAAGAAAAAAA [CACACA_site7031] | 10.2
8 | TATTTCTTTTGGTTGGTGCATAAAATAATACAATAT [GTGCAC_site9916] | 10.5
9 | CAAAATATTTTTATAACACACATATATAGAATGTGC [CACACA_site1145] | 6.34
10 | TAATGTACATAAACCGCACACATATAAAAAAATAAA [CACACA_site2851] | 6.79
11 | AATATAATATAATGCACACATAAAAAAAAAAAAAAA [CACACA_site304] | 10.9
12 | ATAAAATATATATGCACACACATATATATTTCATAC [CACACA_site3547] | 10.2
13 | TTTTGGCTGATCAGATTTAACAAAAAAAAAAAAAAA [CACACA_negctrl_site671] | 6.06
14 | ATATTTGTATAAATTGCACACTTTATTTTTTTTAAG [CACACA_site1558] | 9.86
15 | TTTAGTGAGTTTGTTGTGCACTGAAAAAATTACAAT | 10.4
16 | AAACAATAAAAGATTACACACATATATAGCATATAT [CACACA_site1698] | 6.82
17 | AAAGGTTTGCGTTGTGTGCACAAAATAAATATATAA | 10.6
18 | TGAACTCATAGGAAAACACACATATGTGTAATATAT [CACACA_site4267] | 7.27
19 | TTGAAGAATAAATATGCACACATGCATATATTTTTA [CACACA_site5840] | 9.33
20 | ATATTTTACATATTTGCACACATATATTTAAATACA [CACACA_site4628] | 10.3
21 | GTAAAGGCTATATATGTGCACATTTTTTTTTTTTTT [GTGCAC_site9925] | 10.9
22 | AATGTGCAAACAAACTGTACTTTTTTTTTTTTTTTT [XGTACX_site928] | 10.6
23 | TATTTCATTAATGTCACTTTGAAAGAAATGAAAAAA [CACACA_negctrl_site1803] | 6.44
24 | TATATAATCGAGTGCACACACAAAAAAAAAGTGAAC [CACACA_site1483] | 10.4
25 | TTATAAAAATAATATCGTACAAATGACATAGATGAA [XGTACX_site2570] | 6.6
26 | TAATACTTTTAATCTACACACGCTGAGACATGCTTT [CACACA_site1484] | 6.14

Row | Sequence | gcPBM binding intensity (ln)
27 | GTTTACTAATATTGCACACGAATATGAAAAAGAGAA [CACACA_site2897] | 10.6
28 | AAAAATAAAGGGTGTGCACACAAAAATATATATATA [CACACA_site1727] | 10.7
29 | CTCTATAAATGCTGCACACACATTTAATTATTTAAG [CACACA_site2582] | 8.11
30 | TCCTTATATTGGCACACACACACAATAAAATGAAAA [CACACA_site4715] | 7.07
31 | GAAAACGTTTGAAGTTGTACATATGTATAAAAAGAA [XGTACX_site2304] | 7.74
32 | ACCCAATTTTTTAGTACACACATATAAATATATAAA [CACACA_site4944] | 6.86
33 | AAAAAAAAAAAAAAAGGTACAGTAAAAAATTCCTCT [XGTACX_site5947] | 6.46
34 | AAAAAAATCTCCAGTGTGCACAATCACATAATATAT [GTGCAC_site9833] | 10.8
35 | TTTGTTCATATTATTGTGCACTTAAACGTAACAAAA [GTGCAC_site9505] | 10.1
36 | ATATATTATATAATATGTACATAATAAAATTTAAAT [XGTACX_site1900] | 6.79
37 | ATAATATAAATATACACACACACATATATATATATA [CACACA_site2905] | 9.28
38 | AATATAATATAATGCACACATAAAAAAAAAATCAAA [CACACA_site122] | 11
39 | TATATCTTAATATTTACACACATGCGCACCCATAAA [CACACA_site5349] | 7.52
40 | TTGTACATCTTTTGCACACGTAATGTTATTAAAATA [CACACA_site4827] | 10.7
41 | ATATCTATAATAAATACACACATTTATATAGATAAA [CACACA_site7518] | 6.38
42 | TTTATTAATAGACACACACACACACGCAAAATAAAA [CACACA_site6255] | 7.16
43 | ACATAATTATTATGCACACATATTTTTATGTATTTA [CACACA_site698] | 10.2
44 | TGGGTGTAGAACAATTGTACTTTGTAAAAATATAAG [XGTACX_site8464] | 6.59
45 | TATATCTTATTTAACACACACAAAGAAAATAGAAAA [CACACA_site3732] | 6.81
46 | ATTTTCTTTTCCATAGTGCAATATAATTATCCATCA [GTGCAC_site9547] | 10.9
47 | TCTTAAAATATATAGGTGCAAAAAAAAAAAAAAAAA | 8.62
48 | TATAAAAATATATATATATATATATATATATATATA [TGCATGCA_negctrl_site541] | 9.32
49 | ATATATTTTATATGTGTGCACTATATATATATATAT | 10.8
50 | ATATGTAGAAGTAATGCACACATATGTATATATATA [CACACA_site8796] | 10.3
51 | CACTTTAATTTATGCACACATATGGAACAACAGCCA [CACACA_site994] | 10.6
52 | ATATATATATTTATATTTATATGTAAATATCAACGT [TGCATGCA_negctrl_site32] | 8.19

Row | Sequence | gcPBM binding intensity (ln)
53 | ATATAATATTTATATGCACACTTTTCTATATATAAG [CACACA_site6100] | 8.84
54 | ATATTACACATATATGCACACATTGTAGTTATTTAT [CACACA_site8843] | 8.92
55 | AAAAAAAATTATATATGTACTTATTAATCCTTTTAT [XGTACX_site1387] | 6.11
56 | TATTTTTATCAATTCACACATAAATATATTTATATG [CACACA_site5547] | 6.57
57 | ATGTCAAACATTTGCACACAAAAAAATAAAAATTAA [CACACA_site692] | 10.6
58 | TCAAAAAATATATTTGCACACTCAAAAAAAAAAAAA [CACACA_site860] | 10.2
59 | TGTATAAATATATGCACACATATATATATTTATATA [CACACA_site3473] | 10
60 | ATAATAAAATGGAGAGTGCATACATGTTTATTTTAT | 7.7
61 | AATATATTTATGCTCATGCACTTTTTTTTTTTTTTT [GTGCAC_site9654] | 10
62 | ATCAACATCTAACATTGTACATGTGATGTGTAAAAG [XGTACX_site547] | 6.69
63 | AATTTTTGTTACAAGATGCACTTAATTTTTCTAAAT | 7.92
64 | GAGTATATTTATATTGCACACAATTTTTTTATTTTT [CACACA_site2644] | 10.5
65 | TTATAATAATTTTATGCACACAGAAAAATACAAGGT [CACACA_site9169] | 10.2
66 | AATTCTTTATTATATGCACACGTACATATAATATAT [CACACA_site8621] | 9.66
67 | TTAATGTTATATGTGTGTACATATAAGTTTAGTAAA [XGTACX_site4651] | 6.53
68 | TATATATATTTCCAGTGTACTTATTTTTTAATCAAT [XGTACX_site8220] | 6.7
69 | ATATATTTGATAAGAGTGCACAAATACATACATACA [GTGCAC_site9704] | 9.65
70 | TGCAATTTAATATGAGTGCATATATTGAGAAAATAC | 9.36
71 | GTATAATTATGTGCACGTACATATTTTATTATATAT [XGTACX_site8586] | 10.9
72 | GAGGTACATTAATTAGTGCATTAAAATTTTTATCCT | 9.85
73 | TTTTTATATTTTACATGTACATAAATATATTATATA [XGTACX_site958] | 6.46
74 | GACAAATAATAAAAGGTGCATTATACTTAACAAAAA [GTGCAC_site9624] | 9.69
75 | TAATATATATAAACATGTACAAATCAAAAACAAAAG [XGTACX_site4076] | 7.52
76 | ACCAATAAATATTTGGTGCATACATATATATATATA | 10.5
77 | TGAACTCATAGGAAAACACACATATGGGTAATATAT [CACACA_site187] | 6.78
78 | AATATATCAAAAATGATGACATAAATATATTAATTT [GTGCAC_negctrl_site530] | 6.13

Row | Sequence | gcPBM binding intensity (ln)
79 | GTATATATATATATATGCAAATGTATAAATCTACAT [CACACA_negctrl_site546] | 7.32
80 | TTCATTCAAATTAACGTGCACATTATTAGTAAAAAC | 10.7
81 | TTCTTTATTATATGCACACGTACATATAATATATAT [CACACA_site2018] | 9.96
82 | CATATACTTCTGTGCACACGAATATTTTTCTTCTTC [CACACA_site1407] | 11.2
83 | CATCCACATATATGTACACACATATATATATATATA [CACACA_site2964] | 9.46
84 | TATATAATATATTAATGTACTTAAAATATATTCTAT [XGTACX_site1235] | 6.16
85 | ATAATATATGTATGTATGCACTTTTATTATTTTTTT | 7.24
86 | TTTGTCTGCATACGCACACACGTGTACCATCTTATG [CACACA_site4784] | 7.89
87 | ATACATAAAATTAAAACACACATTTTATTAAATACG [CACACA_site2167] | 6.44
88 | ATGTTGCACAATGTTACACACACAATATATATCGTT [CACACA_site4833] | 10.7
89 | ATAATTATTCTTATGGTGCACTGAATATACATGTTG [GTGCAC_site9760] | 9.5
90 | TTTTTTTAACGGTGTGCACACAATATACAGAAAAAA [CACACA_site1415] | 11.1
91 | ATTTGTATTGTATATGCACACATAGAACACTTTTTT [CACACA_site9373] | 9.69
92 | TAATTATGCCAACACACACACACACCCAACTAAAAA [CACACA_site8823] | 6.96
93 | ACCACATTTTTTTTTGCATGTTGTTTAAAAAAAGGC [TGCATGCA_site137] | 6.74
94 | GAAATTTGTTATTGCACACAAATTTTTCTTTTTTTA [CACACA_site2339] | 9.6
95 | AAAAAAAAAAAAAAGAGTACACAGACGTTCAAAGGT [XGTACX_site7566] | 6.85
96 | CTATATTATTTTTCTTGTACGTAGGAAATATAGCTA [XGTACX_site6176] | 6.45
97 | ATAAAAATATTATAAGCACACATATATATATATATA [CACACA_site8781] | 9.54
98 | TATCGAGCCATTTTTACATGCAATTATACATAATTT [TGCATGCA_site987] | 6.73
99 | TTAACTTTTTTATATGCACACATAAACAAGGATATA [CACACA_site8932] | 10.1
100 | ATTTTATGAAATGTTGCACACAAAAAACAACATGTT [CACACA_site8408] | 9.69
101 | TATATTGCAAAAAGTACACACATAAATAAATACATA [CACACA_site6589] | 9.04
